The test has as its system Rolipram (rat). Kind of test: PubChem AID 1788. The following applies: MDS Pharma lead profiling panel, radioligand binding, at 10 µM, active compounds read high.

Unmarked numbers belong to inactive results. The rule behind the calls is not given here.

For orientation: inhibition means the drop in the measured response relative to a control, in per cent. For the compound `CCOC(=O)N1CCC(NCCNC(=O)c2ccccc2C)CC1`, the inhibition was -2%.

The values are drawn from PubChem BioAssay AID1788 (Vanderbilt High Throughput Screening Facility, 2009).
